# This is part of a sample that, as a whole, favours compounds with a hit. Of some 83,000 tested, about 20% had one in any assay.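 48-hour exposure, single concentration, 96-well plates; percent growth endpoint where 0 means no net growth. Active: below 10.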 Active and inactive are the calls of the source.
# Test system: HL-60(TB) leukemia
# Test: NCI-60 one-dose screen, 48 h (100 = growth as untreated, 0 = no growth, -100 = all killed)
# Conditions: 10 µM unless noted
row,SMILES,growth
1,COc1ccc2nc3cc(Cl)ccc3c(NCCNCC(C)O)c2c1 (stereo not given),21.8% (inactive)
2,CC(C)CCC[C@@H](C)[C@H]1CCC2C3=CCC4C(=O)C=CC(=O)C4C3CC[C@@]21C (stereo not given in full),-5.46% (active)
3,O=C(CSc1nnc(-c2ccc(Cl)cc2)o1)c1ccccc1,90.9% (inactive)
4,COc1ccc(-c2nc(N/N=C/c3cccc(Br)c3)nc(N3CCOCC3)c2C#N)cc1,10.7% (inactive)
5,COc1cc2nc(Cc3ccc(C)cc3)[nH]c(=O)c2cc1OC,98.7% (inactive)
6,O=C(CSc1nnc(-c2cc(-c3ccccc3)nc3ccccc23)o1)c1ccc(Br)cc1,99.4% (inactive)
7,O=c1cc(-c2nccc3c2[nH]c2ccccc23)c2cc(Cl)ccc2o1,0.737% (active)
8,O=C1Nc2ccccc2SC1C1SC(=S)N(Cc2ccccc2)C1=O (stereo not given),0.669% (active)
9,COc1ccc(-c2ccc(=O)oc2-c2cc(OC)c(OC)c(OC)c2)cc1O,-55.6% (active)
10,O=C(Nc1cccc(C2=NCCN2)c1)c1ccc(N=Nc2ccc(C(=O)Nc3cccc(C4=NCCN4)c3)cc2)cc1,42.5% (inactive)
11,CN(C)c1ncnc2c1cnn2C,108% (inactive)
12,CN(N)c1nc2sc3c(c2c(=O)[nH]1)CCCC3,102% (inactive)
13,COC1OC(CO)C(OC)C(O)C1O (stereo not given),103% (inactive)
14,O=S(=O)(Nc1ccc(-n2cnc3cc(-c4ccc(O)cc4)ccc32)cc1)c1ccccc1,79% (inactive)
15,COc1ccc2nc(-c3ccc(Cl)cc3)cc(-c3nnc(SCC(=O)Nc4ccc(C(C)=O)cc4)n3-c3ccccc3)c2c1,99.3% (inactive)
16,CCN(CC)CCOc1ccc(C(=O)/C=C\c2ccc(Cl)cc2Cl)cc1,-29.2% (active)
17,Cc1cc(C)c(CCc2cc(C)c(C)cc2C)cc1C,99.9% (inactive)
18,COc1cc(-c2cc(-c3nc4ccc(Cl)cc4[nH]3)[nH]n2)cc(OC)c1OC,38.4% (inactive)
19,Cc1ccccc1[P+](Cc1ccccc1)(c1ccccc1)c1ccccc1,-26.9% (active)
20,COc1ccc(CCN2CCCN3C2=Nc2ccccc2S3(=O)=O)cc1,3.21% (active)

row,SMILES,growth
1,O=C1NC(Cc2c[nH]c3ccccc23)C(=O)N1Cc1ccc(Cl)cc1 (stereo not given),74% (inactive)
2,O=[N+]([O-])C1=C(c2ccccc2)SC=C(c2ccccc2)S1,70.9% (inactive)
3,O=NN(Cc1cccnc1)C(=O)NC1CCCCC1,120% (inactive)
4,Fc1ccc(Nc2ncnc3ccc(-c4cn[nH]c4)cc23)cc1Cl,83.7% (inactive)
5,CCc1oc2ccccc2c1C(=O)c1cc(I)c(O)c(I)c1,10.1% (inactive)
6,Cn1cc(-c2csc(-c3cn(CCCN4CCOCC4)c4ccc(F)cc34)n2)c2cccnc21,69.9% (inactive)
7,Clc1nc(Cl)c2ncn(C/C=C\Cn3cnc4c(Cl)nc(Cl)nc43)c2n1,-70.2% (active)
8,CN(C)/C=C1\SC(=Nc2ccc(Cl)cc2)NC1=O,99.5% (inactive)
9,CC(C)(C)CC(C)(C)n1nnnc1C(NC12CC3CC(CC(C3)C1)C2)c1ccccc1 (stereo not given),99.3% (inactive)
10,CC(C(=O)n1cc(-c2ccccc2)c(-c2ccccc2)c1)c1ccccc1 (stereo not given),106% (inactive)
11,C=C1C(=O)O[C@H]2[C@H]1CC/C(COC(=O)NCCCCCCCCNC(=O)OC/C1=C/CC[C@@]3(C)O[C@H]3[C@H]3OC(=O)C(=C)[C@@H]3CC1)=C\CC[C@@]1(C)O[C@@H]21,-50.2% (active)
12,CCOc1ccc(N=C(C)Nc2ccc(OCC)cc2)cc1,76.4% (inactive)
13,Cn1ncc2cc3c(Nc4ccc(Cl)cc4)cccc3nc21,95.1% (inactive)
14,CO[C@H]1CC[C@@]2(C)C(=CC[C@H]3[C@@H]4C[C@H](O)C[C@@]4(C)CC[C@@H]32)C1,22.6% (inactive)
15,CCOc1ccc(-c2cnnn2-c2nonc2-n2cccc2)cc1,-23.8% (active)
16,C#CCOc1cccc(Nc2ncnc3c(NC(=O)CCl)cccc23)c1,-59.1% (active)
17,CC1CCC(C)N(C)C1 (stereo not given),96.2% (inactive)
18,O=C(/C=C/c1ccco1)c1cccc(Nc2nc(Nc3ccccc3)nc(Nc3ccccc3)n2)c1,91.1% (inactive)
19,COc1cccc(-c2nc(-c3ccc(NC(=O)c4ccccc4)cc3)[nH]c2-c2ccnc(Br)c2)c1,-34% (active)
20,Cc1cc(Cl)nc(Nc2ccccc2)n1,78.1% (inactive)

# — PubChem BioAssay (NCI)
